Our source for the outcome values is PubChem BioAssay AID651774 (Broad Institute, 2012).

Results with a measured potency or affinity are listed apart. Calls of active or inactive are those of the source. How the calls were made is not given here.

The nature of the assay: cytotoxicity in HeLa cells, dose response, cytotoxicity control, cell-based, 24 h, dry powder (AID 651774). To be noted: HeLa viability, CellTiter-Glo ATP luminescence; series mostly up to 35 µM. On the technique in general: Cellular ATP, detected with luciferase, serves as a proxy for viable cell number.
For the compound `CC(C)(C)OC(=O)N1CCC(NC(=O)Cc2ccc(-c3ccccc3)cc2)CC1`, the outcome was inactive.

`Cc1cccc(CC(=O)NC2CCCC2)c1`: the result was inactive.

`CCn1nnnc1NCc1ccccc1`: the result was inactive.

`Cn1nnc(NCc2ccc(C(F)(F)F)cc2)n1`: the compound was called inactive.

On to `CS(=O)(=O)c1ccc(CC(=O)NC2CCCC2)cc1`, for which the result was inactive.

With `CC(C)n1nnc(NCc2ccc(N3CCCC3)cc2)n1`, the compound was called inactive.

Regarding `O=C(Cc1ccc(OC(F)(F)F)cc1)NC1CCCC1`, the compound was called inactive.

With `O=C(Cc1ccc(-c2ccccc2)cc1)NC1CCNCC1`, the call was inactive.

On to `CN1CCC(NC(=O)Cc2ccc(-c3ccccc3)cc2)CC1`, for which the compound was classed as inactive.

In the case of `CN(C(=O)Cc1ccc(-c2ccccc2)cc1)C1CCCC1`, the compound was classed as inactive.

Take `CCn1nnc(NCc2ccc(C(C)C)cc2)n1`: the compound was called inactive.

Regarding `Cn1nnc(NCc2ccccc2)n1`, the result was inactive.

`O=C(Cc1ccccn1)NC1CCCC1`: the compound was classed as inactive.

In the case of `O=C(Cc1ccc(-c2ccccc2)cc1)N1CC(F)(F)C1`, the compound was called inactive.

In the case of `FC(F)(F)c1ccc(CNc2nn[nH]n2)cc1`, the compound was called inactive.

Turning to `CC(C)c1ccc(CNc2nn[nH]n2)cc1`, the compound was classed as inactive.

Regarding `O=C(Cc1ccc(-c2ccccc2)cc1)NCc1ccccc1`, the result was inactive.

Consider `O=C(Cc1ccc(-c2ccccc2)cc1)N1CCC(F)(F)CC1`, for which the compound was classed as inactive.

In the case of `O=C(Cc1ccc(-c2ccccc2)cc1)Nc1ccccc1`, the compound was called inactive.

Take `O=C(Cc1ccccc1OC(F)(F)F)NC1CCCC1`: the result was inactive.

Consider `O=C(Cc1ccccc1)NC1CCCC1`, for which the outcome was inactive.

As for `CCC(C)NC(=O)Cc1ccc(-c2ccccc2)cc1` (centres undefined), the compound was called inactive.

For `O=C(Cc1ccc(-c2ccncc2)cc1)NC1CCCC1`, the compound was called inactive.

In the case of `O=C(CCc1ccc(-c2ccccc2)cc1)NC1CCCC1`, the call was inactive.

For the compound `Cn1nnc(NCc2ccc(N3CCCC3)cc2)n1`, the call was inactive.

As for `Cn1nnnc1NCc1ccccc1`, the call was inactive.

Consider `CN1CCN(C(=O)Cc2ccc(-c3ccccc3)cc2)CC1`, for which the compound was called inactive.

Consider `N#Cc1cccc(CC(=O)NC2CCCC2)c1`, for which the compound was called inactive.

As for `O=C(Cc1ccc(-c2ccccc2)cc1)NC1CCC1`, the outcome was inactive.
